What was measured:
Test in all cases: DAPPL (digital affinity profiling via proximity ligation, sequencing); 10 mM Tris-HCl pH 7.5, 50 mM NaCl, 1 mM DTT, 4% glycerol, room temperature, 30 min; GST-TFs on glutathione beads, 16-mer random dsDNA library, 0.1% formaldehyde crosslink after washing; high values mean tight binding
[1] = target: T1, FEV (Homo sapiens, UniProt Q99581 1-238); settings: protein: recombinant; tags: N-terminal GST; dsDNA, one strand shown
T1 sequence: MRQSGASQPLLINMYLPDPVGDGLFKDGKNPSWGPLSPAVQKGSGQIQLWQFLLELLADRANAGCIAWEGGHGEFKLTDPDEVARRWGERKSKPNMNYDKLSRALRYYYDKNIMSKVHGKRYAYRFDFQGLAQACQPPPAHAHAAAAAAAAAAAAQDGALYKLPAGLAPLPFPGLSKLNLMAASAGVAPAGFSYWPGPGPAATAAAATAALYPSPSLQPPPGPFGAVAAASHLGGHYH
Procedure, shortened: (§1)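 Beads coated with glutathione captured GST-fused human transcription factors that had been expressed in yeast, and the factors were then given DNA barcodes and pooled with a tag-only sample. The pools were incubated with 200 nmole of a random double-stranded 16-mer DNA library in Tris/NaCl/DTT/glycerol buffer for 30 min at room temperature, washed, crosslinked with 0.1% formaldehyde and proximity-ligated with BsaI/T4 ligase at 37 °C for 1 h. PCR amplification and Illumina NextSeq500 sequencing came last. Binding signal is each hexamer's read frequency for a factor divided by its frequency for the tag-only sample.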

[2] = target: ETV5 (Homo sapiens, UniProt P41161 1-510); settings: protein: recombinant; tags: N-terminal GST; dsDNA, one strand shown
ETV5, sequence (P41161 whole entry): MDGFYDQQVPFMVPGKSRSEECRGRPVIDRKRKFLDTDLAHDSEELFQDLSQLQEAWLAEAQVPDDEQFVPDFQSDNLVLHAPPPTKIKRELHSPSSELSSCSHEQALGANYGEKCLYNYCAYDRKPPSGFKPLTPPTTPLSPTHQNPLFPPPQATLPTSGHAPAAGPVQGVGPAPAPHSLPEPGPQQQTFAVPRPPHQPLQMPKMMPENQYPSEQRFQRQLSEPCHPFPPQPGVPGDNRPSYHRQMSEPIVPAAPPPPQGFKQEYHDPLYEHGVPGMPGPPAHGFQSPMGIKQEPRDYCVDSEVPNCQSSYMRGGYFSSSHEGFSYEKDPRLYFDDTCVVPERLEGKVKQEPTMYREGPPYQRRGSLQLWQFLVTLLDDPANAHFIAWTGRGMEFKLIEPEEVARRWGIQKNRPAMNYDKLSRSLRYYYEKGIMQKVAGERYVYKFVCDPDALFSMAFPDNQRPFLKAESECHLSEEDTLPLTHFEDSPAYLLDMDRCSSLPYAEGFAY
Procedure, shortened: as §1

[3] = target: HSF1 (Homo sapiens, UniProt Q00613 1-529); settings: protein: recombinant; tags: N-terminal GST; chain copies: 3; dsDNA, one strand shown
HSF1, sequence (Q00613 whole entry): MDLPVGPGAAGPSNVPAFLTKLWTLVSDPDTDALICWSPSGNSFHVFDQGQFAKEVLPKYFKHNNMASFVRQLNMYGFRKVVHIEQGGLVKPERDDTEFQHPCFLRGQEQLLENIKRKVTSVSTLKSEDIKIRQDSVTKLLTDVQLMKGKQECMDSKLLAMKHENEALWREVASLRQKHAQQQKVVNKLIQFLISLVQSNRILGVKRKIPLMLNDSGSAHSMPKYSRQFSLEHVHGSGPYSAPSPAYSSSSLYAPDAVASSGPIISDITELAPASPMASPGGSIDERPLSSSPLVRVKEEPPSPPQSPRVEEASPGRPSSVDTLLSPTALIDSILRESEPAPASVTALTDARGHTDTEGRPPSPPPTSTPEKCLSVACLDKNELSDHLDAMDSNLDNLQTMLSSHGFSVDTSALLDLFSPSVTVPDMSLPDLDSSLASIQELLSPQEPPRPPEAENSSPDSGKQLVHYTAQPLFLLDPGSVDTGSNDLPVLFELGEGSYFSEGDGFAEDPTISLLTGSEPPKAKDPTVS
Procedure, shortened: as §1

[4] = target: T2, SPIC (Homo sapiens, UniProt Q8N5J4 1-248); settings: protein: recombinant; tags: N-terminal GST; dsDNA, one strand shown
T2 sequence: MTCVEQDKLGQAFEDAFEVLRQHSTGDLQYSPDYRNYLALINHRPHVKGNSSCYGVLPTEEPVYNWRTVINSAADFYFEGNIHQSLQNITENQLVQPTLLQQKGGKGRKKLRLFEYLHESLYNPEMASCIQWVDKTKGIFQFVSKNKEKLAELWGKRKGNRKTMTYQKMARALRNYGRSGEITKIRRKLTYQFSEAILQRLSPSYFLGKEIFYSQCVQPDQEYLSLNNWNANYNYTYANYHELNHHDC
Procedure, shortened: as §1

[5] = target: ELF4 (Homo sapiens, UniProt Q99607 1-663); settings: protein: recombinant; tags: N-terminal GST; dsDNA, one strand shown
ELF4, sequence (Q99607 whole entry): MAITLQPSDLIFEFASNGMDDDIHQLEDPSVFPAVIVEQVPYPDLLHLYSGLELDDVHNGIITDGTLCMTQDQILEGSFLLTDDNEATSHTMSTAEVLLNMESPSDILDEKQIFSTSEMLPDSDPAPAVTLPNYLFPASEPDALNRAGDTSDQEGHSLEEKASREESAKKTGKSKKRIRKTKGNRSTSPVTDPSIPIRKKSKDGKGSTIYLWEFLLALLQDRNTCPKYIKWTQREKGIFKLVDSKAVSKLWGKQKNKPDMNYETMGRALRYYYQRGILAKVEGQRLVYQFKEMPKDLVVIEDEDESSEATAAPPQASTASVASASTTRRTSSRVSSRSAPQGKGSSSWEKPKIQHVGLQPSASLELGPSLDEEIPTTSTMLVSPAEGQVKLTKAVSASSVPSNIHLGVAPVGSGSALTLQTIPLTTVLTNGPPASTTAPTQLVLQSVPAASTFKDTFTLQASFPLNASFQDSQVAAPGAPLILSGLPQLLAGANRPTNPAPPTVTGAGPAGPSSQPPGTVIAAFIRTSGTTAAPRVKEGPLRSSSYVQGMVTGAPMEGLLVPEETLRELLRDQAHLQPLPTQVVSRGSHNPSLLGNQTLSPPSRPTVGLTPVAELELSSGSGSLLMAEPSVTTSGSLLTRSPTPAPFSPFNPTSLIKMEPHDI
Procedure, shortened: as §1

[6] = target: T3, ELK4 (Homo sapiens, UniProt P28324-2 1-405); settings: protein: recombinant; tags: N-terminal GST; dsDNA, one strand shown
T3 sequence: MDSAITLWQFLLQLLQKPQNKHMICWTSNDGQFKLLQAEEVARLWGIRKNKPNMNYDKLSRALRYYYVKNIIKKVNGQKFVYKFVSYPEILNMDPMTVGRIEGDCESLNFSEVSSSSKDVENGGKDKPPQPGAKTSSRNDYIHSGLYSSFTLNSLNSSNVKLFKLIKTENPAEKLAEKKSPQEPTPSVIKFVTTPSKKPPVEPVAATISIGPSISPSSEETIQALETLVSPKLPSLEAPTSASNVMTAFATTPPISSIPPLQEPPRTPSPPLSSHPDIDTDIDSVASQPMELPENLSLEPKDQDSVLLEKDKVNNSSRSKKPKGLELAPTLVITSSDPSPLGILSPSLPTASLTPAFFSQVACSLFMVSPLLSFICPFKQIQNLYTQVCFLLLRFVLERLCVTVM
Procedure, shortened: as §1

[7] = target: T4, ETV2 (Homo sapiens, UniProt O00321 1-342); settings: protein: recombinant; tags: N-terminal GST; dsDNA, one strand shown
T4 sequence: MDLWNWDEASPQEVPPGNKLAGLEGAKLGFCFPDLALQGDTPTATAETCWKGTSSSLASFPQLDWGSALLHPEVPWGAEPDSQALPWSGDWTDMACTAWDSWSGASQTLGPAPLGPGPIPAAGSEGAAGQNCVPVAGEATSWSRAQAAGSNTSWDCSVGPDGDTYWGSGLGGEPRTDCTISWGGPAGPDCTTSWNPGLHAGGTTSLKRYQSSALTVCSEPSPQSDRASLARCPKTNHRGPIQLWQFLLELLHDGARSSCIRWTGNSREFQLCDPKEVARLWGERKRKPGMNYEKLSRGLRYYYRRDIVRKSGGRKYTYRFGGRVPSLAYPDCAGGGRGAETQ
Procedure, shortened: as §1

[8] = target: T5, ELF3 (Homo sapiens, UniProt P78545 1-371); settings: protein: recombinant; tags: N-terminal GST; dsDNA, one strand shown
T5 sequence: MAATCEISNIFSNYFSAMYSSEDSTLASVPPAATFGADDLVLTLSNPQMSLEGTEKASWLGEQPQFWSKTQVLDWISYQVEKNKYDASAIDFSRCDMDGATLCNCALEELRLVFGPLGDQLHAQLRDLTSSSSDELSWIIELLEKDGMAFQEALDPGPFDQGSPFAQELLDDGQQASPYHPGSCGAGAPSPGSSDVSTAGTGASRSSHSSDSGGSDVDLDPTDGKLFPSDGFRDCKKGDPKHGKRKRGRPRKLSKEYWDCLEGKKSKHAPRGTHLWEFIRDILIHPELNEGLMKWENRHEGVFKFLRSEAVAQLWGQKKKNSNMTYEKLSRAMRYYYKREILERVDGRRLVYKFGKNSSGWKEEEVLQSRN
Procedure, shortened: as §1

[9] = target: CRX (Homo sapiens, UniProt O43186 1-299); settings: protein: recombinant; tags: N-terminal GST; dsDNA, one strand shown
CRX, sequence (O43186 whole entry): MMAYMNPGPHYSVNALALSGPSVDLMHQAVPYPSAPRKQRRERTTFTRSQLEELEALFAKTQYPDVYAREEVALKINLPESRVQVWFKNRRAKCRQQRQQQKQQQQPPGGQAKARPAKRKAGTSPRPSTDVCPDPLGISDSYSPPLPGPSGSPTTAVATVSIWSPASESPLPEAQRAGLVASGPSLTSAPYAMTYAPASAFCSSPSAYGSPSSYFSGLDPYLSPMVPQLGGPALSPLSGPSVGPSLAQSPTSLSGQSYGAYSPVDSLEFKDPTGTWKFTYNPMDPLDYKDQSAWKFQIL
Procedure, shortened: as §1

[10] = target: ETV1 (Homo sapiens, UniProt P50549 1-477); settings: protein: recombinant; tags: N-terminal GST; dsDNA, one strand shown
ETV1, sequence (P50549 whole entry): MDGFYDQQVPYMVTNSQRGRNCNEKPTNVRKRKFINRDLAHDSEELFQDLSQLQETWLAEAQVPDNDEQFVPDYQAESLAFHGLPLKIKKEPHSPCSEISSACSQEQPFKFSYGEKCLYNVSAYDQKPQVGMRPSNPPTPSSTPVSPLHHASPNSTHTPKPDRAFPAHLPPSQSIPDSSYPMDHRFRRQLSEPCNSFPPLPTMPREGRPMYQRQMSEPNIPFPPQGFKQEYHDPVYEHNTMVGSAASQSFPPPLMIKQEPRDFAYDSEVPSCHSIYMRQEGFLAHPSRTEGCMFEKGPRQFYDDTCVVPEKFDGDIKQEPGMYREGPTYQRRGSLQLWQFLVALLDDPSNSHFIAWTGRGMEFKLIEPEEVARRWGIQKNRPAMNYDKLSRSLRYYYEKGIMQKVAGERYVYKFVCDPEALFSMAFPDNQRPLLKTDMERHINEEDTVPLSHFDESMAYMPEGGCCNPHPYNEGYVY
Procedure, shortened: as §1

[11] = target: T6, ERF (Homo sapiens, UniProt P50548 1-548); settings: protein: recombinant; tags: N-terminal GST; dsDNA, one strand shown
T6 sequence: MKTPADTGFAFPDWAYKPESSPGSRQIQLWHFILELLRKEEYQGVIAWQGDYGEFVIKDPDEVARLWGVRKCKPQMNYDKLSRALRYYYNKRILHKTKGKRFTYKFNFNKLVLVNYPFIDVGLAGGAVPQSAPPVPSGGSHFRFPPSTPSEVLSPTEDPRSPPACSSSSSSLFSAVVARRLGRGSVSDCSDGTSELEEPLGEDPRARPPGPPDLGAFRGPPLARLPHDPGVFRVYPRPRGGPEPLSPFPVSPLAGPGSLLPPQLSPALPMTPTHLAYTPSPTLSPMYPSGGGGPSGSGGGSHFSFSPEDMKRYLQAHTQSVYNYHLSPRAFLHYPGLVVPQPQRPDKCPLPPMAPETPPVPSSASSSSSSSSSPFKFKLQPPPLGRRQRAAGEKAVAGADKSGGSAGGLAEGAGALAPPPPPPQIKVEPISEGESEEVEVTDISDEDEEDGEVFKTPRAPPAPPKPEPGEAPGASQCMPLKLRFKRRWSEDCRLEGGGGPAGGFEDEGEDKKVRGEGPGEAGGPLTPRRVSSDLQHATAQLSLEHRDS
Procedure, shortened: as §1

[12] = target: T7, ETV3L (Homo sapiens, UniProt Q6ZN32 1-361); settings: protein: recombinant; tags: N-terminal GST; dsDNA, one strand shown
T7 sequence: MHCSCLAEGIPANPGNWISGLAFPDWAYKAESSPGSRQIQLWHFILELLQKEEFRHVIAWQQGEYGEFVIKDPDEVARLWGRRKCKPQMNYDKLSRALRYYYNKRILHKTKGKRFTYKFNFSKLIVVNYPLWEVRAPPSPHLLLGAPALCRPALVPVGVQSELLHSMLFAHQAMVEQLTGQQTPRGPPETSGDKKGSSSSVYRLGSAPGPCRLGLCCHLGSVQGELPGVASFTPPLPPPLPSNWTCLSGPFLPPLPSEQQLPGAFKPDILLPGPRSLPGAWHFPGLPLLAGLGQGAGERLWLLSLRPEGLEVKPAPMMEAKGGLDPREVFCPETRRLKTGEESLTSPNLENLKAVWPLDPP
Procedure, shortened: as §1

[13] = target: T8, ETS2 (Homo sapiens, UniProt P15036 1-469); settings: protein: recombinant; tags: N-terminal GST; dsDNA, one strand shown
T8 sequence: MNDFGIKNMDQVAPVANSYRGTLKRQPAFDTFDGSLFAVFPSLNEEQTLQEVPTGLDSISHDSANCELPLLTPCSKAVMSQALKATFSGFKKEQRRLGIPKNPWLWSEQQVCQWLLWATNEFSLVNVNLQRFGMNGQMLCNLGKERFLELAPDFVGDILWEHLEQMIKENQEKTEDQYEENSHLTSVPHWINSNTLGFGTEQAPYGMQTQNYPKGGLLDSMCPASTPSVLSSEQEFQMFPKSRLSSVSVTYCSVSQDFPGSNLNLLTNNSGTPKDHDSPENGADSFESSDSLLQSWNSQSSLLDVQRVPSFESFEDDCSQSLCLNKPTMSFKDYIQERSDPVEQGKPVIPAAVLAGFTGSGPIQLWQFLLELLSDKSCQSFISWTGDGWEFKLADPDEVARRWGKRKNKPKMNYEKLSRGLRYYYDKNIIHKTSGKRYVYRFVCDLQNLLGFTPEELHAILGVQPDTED
Procedure, shortened: as §1

[14] = target: T9, SPDEF (Homo sapiens, UniProt O95238 1-335); settings: protein: recombinant; tags: N-terminal GST; dsDNA, one strand shown
T9 sequence: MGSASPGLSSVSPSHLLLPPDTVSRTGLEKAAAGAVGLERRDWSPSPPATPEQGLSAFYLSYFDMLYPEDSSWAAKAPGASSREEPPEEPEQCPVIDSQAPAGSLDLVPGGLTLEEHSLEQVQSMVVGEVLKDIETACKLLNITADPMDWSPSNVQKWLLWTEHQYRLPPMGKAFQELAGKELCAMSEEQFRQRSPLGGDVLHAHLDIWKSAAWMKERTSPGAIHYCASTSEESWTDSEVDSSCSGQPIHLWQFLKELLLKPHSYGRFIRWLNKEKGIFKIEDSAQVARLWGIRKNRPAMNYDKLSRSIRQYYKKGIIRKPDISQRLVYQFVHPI
Procedure, shortened: as §1

[15] = target: T10, ETV7 (Homo sapiens, UniProt Q9Y603 1-341); settings: protein: recombinant; tags: N-terminal GST; dsDNA, one strand shown
T10 sequence: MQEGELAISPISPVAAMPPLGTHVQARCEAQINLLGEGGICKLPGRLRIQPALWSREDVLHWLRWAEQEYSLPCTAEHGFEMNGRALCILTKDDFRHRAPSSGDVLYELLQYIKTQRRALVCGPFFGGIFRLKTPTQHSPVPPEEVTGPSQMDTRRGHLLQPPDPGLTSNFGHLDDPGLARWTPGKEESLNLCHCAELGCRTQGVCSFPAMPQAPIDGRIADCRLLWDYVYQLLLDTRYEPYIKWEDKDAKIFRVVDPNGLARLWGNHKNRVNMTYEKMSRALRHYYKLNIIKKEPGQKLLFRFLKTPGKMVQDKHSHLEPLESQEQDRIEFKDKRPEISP
Procedure, shortened: as §1

[16] = target: T11, ELF5 (Homo sapiens, UniProt Q9UKW6-2 1-255); settings: protein: recombinant; tags: N-terminal GST; dsDNA, one strand shown
T11 sequence: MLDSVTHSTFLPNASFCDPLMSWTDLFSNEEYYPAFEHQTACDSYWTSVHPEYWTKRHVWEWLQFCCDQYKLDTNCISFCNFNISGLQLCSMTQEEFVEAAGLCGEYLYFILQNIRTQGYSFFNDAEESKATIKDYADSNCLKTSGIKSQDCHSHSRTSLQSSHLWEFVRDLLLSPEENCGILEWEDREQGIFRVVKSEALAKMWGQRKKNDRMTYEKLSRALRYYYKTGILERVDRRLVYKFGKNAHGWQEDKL
Procedure, shortened: as §1

[17] = target: T12, ETV3 (Homo sapiens, UniProt P41162-2 1-143); settings: protein: recombinant; tags: N-terminal GST; dsDNA, one strand shown
T12 sequence: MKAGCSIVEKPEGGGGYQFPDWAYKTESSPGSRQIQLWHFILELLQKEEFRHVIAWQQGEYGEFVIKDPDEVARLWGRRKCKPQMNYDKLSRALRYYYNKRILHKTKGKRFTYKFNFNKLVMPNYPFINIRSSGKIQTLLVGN
Procedure, shortened: as §1

[18] = target: ETV6 (Homo sapiens, UniProt P41212 1-452); settings: protein: recombinant; tags: N-terminal GST; dsDNA, one strand shown
ETV6, sequence (P41212 whole entry): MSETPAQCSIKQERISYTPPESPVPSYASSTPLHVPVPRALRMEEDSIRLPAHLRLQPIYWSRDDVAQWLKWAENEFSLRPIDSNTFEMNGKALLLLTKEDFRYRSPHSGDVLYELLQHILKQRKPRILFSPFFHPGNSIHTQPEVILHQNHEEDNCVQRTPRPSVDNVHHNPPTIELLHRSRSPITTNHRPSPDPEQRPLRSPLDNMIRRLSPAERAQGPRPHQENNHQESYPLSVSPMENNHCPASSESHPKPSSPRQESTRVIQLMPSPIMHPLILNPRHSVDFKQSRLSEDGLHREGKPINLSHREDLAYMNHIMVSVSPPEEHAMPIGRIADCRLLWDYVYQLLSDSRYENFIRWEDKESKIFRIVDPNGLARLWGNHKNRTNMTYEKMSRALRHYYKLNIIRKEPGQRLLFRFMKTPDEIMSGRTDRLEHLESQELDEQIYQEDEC
Procedure, shortened: as §1

Question: For TTCACG, which binding signal [1] is on record?
Answer: 1.28 fold enrichment (6-mer frequency, TF over GST control)

Question: And the binding signal [2]?
Answer: 1.34 fold enrichment (6-mer frequency, TF over GST control)

Question: And the binding signal [3]?
Answer: 1.51 fold enrichment (6-mer frequency, TF over GST control)

Question: And the binding signal [4]?
Answer: 1.45 fold enrichment (6-mer frequency, TF over GST control)

Question: And the binding signal [5]?
Answer: 1.46 fold enrichment (6-mer frequency, TF over GST control)

Question: What about the binding signal [6] of the same sequence?
Answer: 1.55 fold enrichment (6-mer frequency, TF over GST control)

Question: And the binding signal [7]?
Answer: 1.34 fold enrichment (6-mer frequency, TF over GST control)

Question: And the binding signal [8]?
Answer: 1.41 fold enrichment (6-mer frequency, TF over GST control)

Question: And the binding signal [9]?
Answer: 1.26 fold enrichment (6-mer frequency, TF over GST control)

Question: What about the binding signal [10] of the same sequence?
Answer: 1.32 fold enrichment (6-mer frequency, TF over GST control)

Question: And the binding signal [11]?
Answer: 1.44 fold enrichment (6-mer frequency, TF over GST control)

Question: What about the binding signal [12] of the same sequence?
Answer: 1.32 fold enrichment (6-mer frequency, TF over GST control)

Question: What about the binding signal [13] of the same sequence?
Answer: 1.34 fold enrichment (6-mer frequency, TF over GST control)

Question: What about the binding signal [14] of the same sequence?
Answer: 1.34 fold enrichment (6-mer frequency, TF over GST control)

Question: And the binding signal [15]?
Answer: 1.43 fold enrichment (6-mer frequency, TF over GST control)

Question: What about the binding signal [16] of the same sequence?
Answer: 1.38 fold enrichment (6-mer frequency, TF over GST control)

Question: And the binding signal [17]?
Answer: 1.35 fold enrichment (6-mer frequency, TF over GST control)

Question: And the binding signal [18]?
Answer: 1.43 fold enrichment (6-mer frequency, TF over GST control)

Reference: paper PMC7862700, “An all-to-all approach to the identification of sequence-specific readers for epigenetic DNA modifications on cytosine”
